Experimental data reported in the supplement of paper PMC3334620.
Whole data set: some 33,000 sequences, median “E-score (-0.5 to 0.5)” near -0.017, cut for the highest 2% near 0.3. The full list was thinned out, with the highest values kept by preference.

target: T1, Sut1 (UniProt P53032); experiment: PBM E-score (8-mer binding enrichment) (E-score (-0.5 to 0.5)); higher = stronger / more preferred TF binding; details: protein concentration: 200 nM; construct: GST-full length
T1 sequence: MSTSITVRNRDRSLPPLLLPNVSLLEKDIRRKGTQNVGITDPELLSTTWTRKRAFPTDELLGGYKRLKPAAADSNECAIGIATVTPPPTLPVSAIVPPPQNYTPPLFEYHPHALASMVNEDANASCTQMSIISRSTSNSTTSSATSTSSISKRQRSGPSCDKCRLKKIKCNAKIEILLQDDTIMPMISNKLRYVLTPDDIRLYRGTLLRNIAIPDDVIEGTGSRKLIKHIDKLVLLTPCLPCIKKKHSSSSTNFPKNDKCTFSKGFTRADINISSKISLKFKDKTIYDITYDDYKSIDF
Description: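 Universal 'all 10-mer' protein binding microarrays (Agilent AMADID 015681) probed with GST-tagged S. cerevisiae TFs (full-length or DBD) made by in vitro transcription/translation (PURExpress), about 100-200 nM. Bound TF was detected with fluorescent anti-GST. Each ungapped 8-mer (which stands for itself and its reverse complement) is scored by the PBM enrichment score (E-score), a modified Wilcoxon-Mann-Whitney statistic from -0.5 to +0.5, computed with the Universal PBM Analysis Suite. Scale: above 0.35 generally sequence-specific binding.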

Sequence	PBM E-score
TACTAATA	0.181
CGCAACCC	0.023
ATCGATGG	-0.0596
ATATAAAG	0.177
CTCCGATA	0.432
GACGCCTC	-0.125
GTCGGAAC	0.134
GAATTATA	0.335
TGTTATAA	0.299
CCCCCGAG	-0.343
ACCGATCA	0.12
CCCGGTCC	-0.0342
CTGAGATC	-0.209
ATACGGTG	0.0347
AGACTTAC	-0.0551
AGCTCGGC	-0.00249
CACCCCGG	0.0471
CGTCTGTC	-0.213
AATCCGGA	0.368
AAATCGGT	0.0195
ATCATACG	0.157
ATCTCCAG	-0.0734
CTCAGGAG	-0.179

Sequence	PBM E-score
AGTGTGGA	0.0491
CGACGGAC	0.349
AAAAAAAA	0.228
CACCGTTA	0.0406
AAAAGTCC	0.394
ATTCATAA	0.127
AATCAGAT	0.0945
AAAGCCCG	0.208
GCTCTGCC	-0.128
GATGGTGC	-0.409
ATTTTCGG	0.345
CGGAATTA	0.349
ATATTATC	0.223
TCCGTCCA	0.316
ATCCGCAG	0.0529
CATACGGA	0.303
GGACTTAA	0.326
CTACCAAC	0.0725
AGCTCCTG	-0.238
CGCATTCC	-0.284
AATACAAG	0.123
AGTGGCGA	0.0883
CTCCGGAA	0.442

Sequence	PBM E-score
ACGAGTGA	-0.115
CAGGTCCG	0.438
GTCCGACA	0.366
ACGGAGCA	0.207
ATCCGAAC	0.213
AAACGGAA	0.331
GAGGATCA	-0.09
ATGACTGC	0.00267
ATCTATAG	0.11
AGTTTATA	0.335
GTATACTA	-0.155
ACGGAGGC	-0.0143
TCCGGCGA	0.301
CGTCGGAA	0.196
CACCGGGA	-0.0737
AAAAATTA	0.228
TATATTAA	0.315
ACCGAAGA	0.222
CTCATAGC	-0.0832
ACAACTCT	0.0085
CCGAGTTC	0.0827
ATATGCAC	0.133
CCGGAACG	0.202

Sequence	PBM E-score
CATAACGC	-0.00576
CTTCTTCA	-0.102
TAGTTATA	0.318
GAAGTTTA	0.319
CCCGGGAA	-0.03
ACATCTAT	0.17
CGCAATGA	-0.0747
ATGTGATC	0.144
CCACGGAC	0.202
CACCGAAC	-0.0118
GCGGCCCA	0.00935
GGACGGCA	-0.0542
CTTGGAGA	-0.00672
AAGAAATT	0.313
GTAATCGA	0.0961
CCGATAAC	0.18
AATTGTCT	-0.0132
TCTCAGAA	-0.12
TTACGGAA	0.198
ACTCGGAT	0.0613
AACCGTCA	-0.0173
AAAAAACA	0.313
GTTTCCAA	0.0451

Sequence	PBM E-score
AATCGTTG	0.0316
ATCAAGAG	0.117
GCCGGCGC	0.089
ACTCGGGC	-0.0385
CGGAGCGC	0.118
GAACCCTC	-0.17
CCCGTCCA	-0.198
ATCTCCCG	-0.0416
AATGTCCT	-0.0934
ATCCGTGA	-0.119
ACTATTCT	0.0103
TATTTCAA	0.301
ACGGACTC	0.393
GAAAAATA	0.306
CAGAAATC	0.0914
AGCAGTAA	0.0389
AAACGGAT	0.209
AACAAATT	0.306
CGGATCAA	0.16
CTAGGAGC	-0.306
CAGCTATC	-0.207
GTGATTCA	-0.119
